Data from PubChem BioAssay (Tox21).
Inconclusive results are not listed. Where a call stands in place of a potency, no number is given. Calls of active or inactive are those of the source. Calls follow the shape of the dose curve; as a rule, active = well fitted activation curve with a large enough effect in the repeat runs; inconclusive = weak or mixed curves; inactive = flat fitted curve, though single readings scatter.

Assay: A CellTox Green Cytotoxicity Assay to monitor cytotoxicity in HepG2 cells - 40 hour (AID 1224879); also: nearly all actives have a fitted effect of over 40% in size
Conditions: CellTox Green fluorescence; series mostly up to 76.8 µM
Description: National Center for Advancing Translational Sciences [NCATS]
NIH Chemical Genomics Center [NCGC]
U.S. Environmental Protection Agency [EPA]
National Institutes of Environmental Health Sciences [NIEHS]
National Toxicology Program [NTP]
Cell-based models are critical for drug discovery. Determining the natural cytotoxic effects resulting from test compounds is an essential research activity. A CellTox Green Cytotoxicity Assay to monitor cytotoxicity in real time of continues cell culture during 40 hours of the compound treatment was used to screen Tox21 10K library compounds in HepG2 cells. CellTox Green Cytotoxicity Assay is a nonlytic, homogeneous, biofluorescent method to measure cytotoxicity in cell culture after experimental manipulation. The assay system uses a proprietary asymmetric cyanine dye that is excluded from viable cells but preferentially stains the dead cell's DNA. […] Viable cells produce no appreciable increases in fluorescence. Therefore, the fluorescence signal produced by the binding interaction with dead cell DNA is proportional to cytotoxicity.
The mixture of HepG2 cell suspension and reagents were dispensed at 600cells/6 ul/well in 1536-well tissue culture treated black solid bottom plates using a Multidrop dispenser. After the assay plates were incubated at a 37 C/5% CO2 incubator for 5 hours, 23 nL of compounds dissolved in DMSO, positive and negative controls was transferred to the assay plate by a pintool work station. The plates were incubated at 37 C for 40 hours. The fluorescence intensity were measured at 0h, 8h, 16h, 24h, 32h and 40h time points using ViewLux plate reader during compound treatment.
Potency is read from the fitted curve at half-maximal effect.

Row | SMILES | Potency
1 | CC(CCl)OC(C)CCl (stereo not given) | inactive
2 | FC(F)(Cl)C(F)(Cl)Cl | inactive
3 | Cc1nc2sccn2c(=O)c1CCN1CCC(=C(c2ccc(F)cc2)c2ccc(F)cc2)CC1 | inactive
4 | Cc1cccc(C)c1NC(=O)CN1CCCC1 | inactive
5 | CC(C)=CCC/C(C)=C/C=N/O | inactive
6 | C=CC(C)(O)CC/C=C(/C)CCC=C(C)C (stereo not given) | inactive
7 | C[C@]12CCC(=O)C=C1[C@@H]1C[C@@H]1[C@H]1[C@@H]3[C@@H]4C[C@@H]4[C@@]4(CCC(=O)O4)[C@@]3(C)CC[C@@H]12 | inactive
8 | O=C(O)c1ccc(O)c(O)c1 | inactive
9 | Cc1c(-c2cccnc2)c2ccccc2n1CCCCC(=O)O | inactive
10 | C/C(=C\C(C)CC(C)CC(C)C)C1CC(=O)OC1=O (stereo not given) | inactive
11 | COC(=O)Cc1cccc2ccccc12 | inactive
12 | FC1(F)C(F)(F)C(F)(F)C2(F)C(F)(C1(F)F)C(F)(F)C(F)(F)C1(F)C(F)(F)C(F)(F)C(F)(F)C(F)(F)C12F (stereo not given) | inactive
13 | CC(COc1ccccc1)NC(C)C(O)c1ccc(O)cc1 (stereo not given) | inactive
14 | O=[N+]([O-])c1cccc(I)c1 | inactive
15 | C[Si](C)(C)O[Si](C)(C)O[Si](C)(C)C | inactive
16 | CCCC(=O)OCc1ccccc1 | inactive
17 | NC(=O)c1ccccc1 | inactive
18 | Cc1c(Cl)cccc1Nc1ccccc1C(=O)O | inactive
19 | CC(C)(C)NCC(O)COc1ccc(NC(=O)NC2CCCCC2)cc1 (stereo not given) | inactive
20 | CCOc1ccc2c(c1)C(C)CC(C)(C)N2 (stereo not given) | 43.6 µM (active)

Row | SMILES | Potency
21 | CCc1ccc2c(c1)C(=O)c1ccccc1C2=O | inactive
22 | O=C(O)c1cc(C(=O)O)cc([N+](=O)[O-])c1 | inactive
23 | CC(C(=O)O)c1ccc(/C=C2\CCCCC2=O)cc1 (stereo not given) | inactive
24 | C=C(C)C(=O)OCCCCCCCCCCOC(=O)C(=C)C | inactive
25 | CCCCCO | inactive
26 | CC1(C)CC(O)CC(C)(C)N1[O] | inactive
27 | O=C1c2ccccc2C(=O)C1c1ccc2cc(S(=O)(=O)O)cc(S(=O)(=O)O)c2n1 | inactive
28 | C=CC(=O)OCCCCCCCCCC | inactive
29 | CCCCCCCCCCCCN1CCOCC1 | inactive
30 | COC(=O)c1cc(Cl)ccc1[N+](=O)[O-] | inactive
31 | CCCCCCOC(=O)c1ccccc1 | inactive
32 | Cc1ccc2c(Cl)cc(Cl)c(O)c2n1 | inactive
33 | CC(=O)OCC(=O)[C@@]1(O)CC[C@H]2[C@@H]3CCC4=CC(=O)C=C[C@]4(C)[C@@]3(F)[C@@H](O)C[C@@]21C | inactive
34 | O=C1c2ccccc2C(=O)c2c1ccc(O)c2O | inactive
35 | O=C(C1CCCCC1)N1CC(=O)N2CCCc3ccccc3C2C1 (stereo not given) | inactive
36 | CC(=O)Nc1ccn(C2COC(COC(=O)c3ccccc3)O2)c(=O)n1 (stereo not given) | inactive
37 | O=C1OC(=O)C2CC=CCC12 (stereo not given) | inactive
38 | CCCc1ccc(OC)cc1 | inactive
39 | O=C1c2ccccc2C(=O)C1c1ccc2ccccc2n1 | inactive
40 | c1ccc(CN(Cc2ccccc2)Cc2ccccc2)cc1 | 15.5 µM (active)
